# Reference: PubChem BioAssay (NCI)
# The panel holds about 79,000 compounds, 15% with a hit somewhere; the sample as a whole holds those more often. A number with no mark means an inactive call. The source made the active and inactive calls. Rule as the data show it: active = growth inhibition above about 70%; inactive = the rest.
# Assays:
# [1] = NCI Yeast Anticancer Drug Screen. Data for the rad50 strain (AID 155);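 also: 0% = growth of vehicle-only cultures of the same strain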; settings: S. cerevisiae rad50 strain growth inhibition; at 50.0 µM; active compounds read high
# How it was run: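 Inhibition values express reduced yeast growth in compound-treated cultures relative to vehicle-treated controls.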
# [2] = NCI Yeast Anticancer Drug Screen. Data for the mec2-1 strain (AID 157); settings: S. cerevisiae mec2-1 strain, at 50.0 µM, active compounds read high
# How it was run: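 mec2-1 yeast strain, carrying an alteration in DNA damage repair or cell cycle control, was exposed to compounds; growth inhibition was measured relative to vehicle-treated controls.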
# [3] = NCI Yeast Anticancer Drug Screen. Data for the sgs1 mgt1 strain (AID 161);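 also: 0% = growth of cultures given vehicle only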; settings: S. cerevisiae sgs1 mgt1 strain, at 50.0 µM, active compounds read high
# How it was run: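 This yeast growth screen uses a strain with defined DNA-repair lesions; compound-treated growth is compared with vehicle-treated growth.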
# [4] = NCI Yeast Anticancer Drug Screen. Data for the cln2 rad14 strain (AID 165);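 also: 0% = growth equal to vehicle treated cultures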; settings: S. cerevisiae cln2 rad14 strain, at 50.0 µM, active compounds read high
# How it was run: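 Yeast carrying cln2 and rad14 alterations (cell cycle control and DNA damage repair) were exposed to compounds. Growth inhibition was measured against vehicle-treated controls.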
# [5] = NCI Yeast Anticancer Drug Screen. Data for the bub3 strain (AID 167); settings: S. cerevisiae bub3 mutant strain, at 50.0 µM, active compounds read high
# How it was run: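 Steps: expose the mutant yeast strain to compound; grow alongside vehicle-treated cultures; measure growth; express inhibition against the vehicle cultures.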
# [6] = NCI Yeast Anticancer Drug Screen. Data for the mlh1 rad18 strain (AID 175); settings: S. cerevisiae mlh1 rad18 strain growth inhibition; at 50.0 µM; active compounds read high
# How it was run: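 Growth inhibition of the yeast strain was measured after compound exposure and expressed relative to vehicle-treated controls. The strain carries defined defects in DNA damage repair.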
Structure (SMILES),growth inhibition [1],growth inhibition [2],growth inhibition [3],growth inhibition [4],growth inhibition [5],growth inhibition [6]
O=C(Nc1ccc(Cl)c(Cl)c1)OC1C=CS(=O)(=O)C1 (stereo unspecified),-7.9%,-5.95%,-12.3%,7.7%,3.5%,-0.15%
CC(=O)S,-36.5%,-18.4%,-11.9%,-24.2%,6.35%,5.7%
CC(=O)Nc1cc(OC(C)=O)c(OC(C)=O)c2ccccc12,-7.45%,-6.9%,-0.6%,-1.55%,-33.1%,1.1%
N#C/C(=C/c1cccc2ccccc12)C(=O)c1ccccc1,36.9%,-2.75%,3.6%,26.9%,-3.75%,-5.5%
O=C1Nc2cc([N+](=O)[O-])c(Br)cc2C1=O,22.1%,27.4%,0.7%,14.9%,5.8%,12.1%
CCOC(=O)c1c(-c2ccc(OC)cc2)c(C#N)c(=S)n(C2OC(CO)C(O)C(O)C2O)c1-c1ccccc1 (stereo unspecified),6.7%,-29%,-20%,-11.6%,-12.4%,2.95%
C[C@H]1S[C@@H](c2ccc(Cl)cc2Cl)N(NC(=O)c2ccncc2)C1=O,57.9%,45%,40%,46.9%,52.1%,39.3%
CCOC(=O)C(C#N)=C(CC)CC,-4%,-12.3%,-9.2%,-3.95%,-12.1%,-0.2%
CCCCCN(CCCCC)C(C)=O,6.85%,5.95%,2.3%,-0.65%,-2.15%,7.45%
COc1c(NC(=O)c2c(Br)c(Br)c(Br)c(Br)c2C(=O)O)cccc1[N+](=O)[O-],1.5%,6.65%,7.65%,-4.2%,-1.2%,17.1%
CCc1[nH]c2ccc(C)cc2c1C(=O)c1cccnc1,5.3%,-0.15%,16.4%,7.2%,21.3%,7.6%
C=C1CN(C(=O)NCCCl)C1,10.6%,17.4%,4.15%,-11.3%,4.1%,-7.8%
C=CC(C)(C)/C=C/C=O,-18.8%,-15.1%,-12.1%,5.65%,24.6%,-32.1%
CC(C)(C)n1nnnc1N,-8.55%,-7.55%,6%,-0.05%,11.1%,-20.9%
CC(/C=C/c1ccccc1)=N\O,9.4%,7.2%,-1.4%,28.8%,3.45%,1.95%
CC1CC[C@]2(C(=O)O)CCC3(COC(=O)/C=C\c4ccc(O)cc4)C(=CCC4[C@@]5(C)CC[C@H](O)C(C)(C)C5CC[C@]43C)[C@@H]2[C@H]1C (stereo partly specified),-1.9%,1.35%,-1.65%,5.55%,-3.1%,-17.8%
COCC/C=C/CCl,-8.75%,-22.6%,-8.35%,-8.95%,-7.65%,5.1%
CCCCC(CC)C(O)CC(C)=O (stereo unspecified),39.1%,16.9%,25%,-8.75%,14.2%,21.1%
COC1=CC(=O)C(C(C)=O)=C(C2(C)C(=O)CCCC2=O)C1=O,-12.3%,0.5%,-0.6%,6.25%,5.15%,7.25%
Cc1ccc(NCCN(C)C)c2c(=O)c3cccc(O)c3sc12,73.5% (active),35.1%,18.2%,26.8%,40.4%,65%
CCCCCCCC/C=C/CCCCCCCC(=O)N(C)CC(=O)O,-18.6%,-17%,10.8%,-29.1%,22.5%,-8.05%

Structure (SMILES),growth inhibition [1],growth inhibition [2],growth inhibition [3],growth inhibition [4],growth inhibition [5],growth inhibition [6]
CC12CCC(C(S(=O)(=O)O)C1=O)C2(C)C (stereo unspecified) (tested in a mixture with another compound),-1.2%,-15.1%,-6.7%,-5.7%,-0.6%,0.55%
OCC1OC(n2cnc3[nH]cnc(=S)c32)C(O)C1O (stereo unspecified),4.3%,14.2%,0.35%,1.05%,-6.35%,14.7%
CC(C)(C)SC(=S)SCC(=O)c1cc2cc(Br)ccc2o1,-19.7%,-25.6%,-11.5%,-3.25%,-16.9%,-8.5%
CS(=O)(=O)OC[C@@H]1C2CCC(C2)[C@@H]1COS(C)(=O)=O,-8.45%,-12.8%,1.5%,-52.8%,-3.5%,-14.2%
OC(Cc1ccccn1)c1ccccc1 (stereo unspecified),33.4%,13.1%,21.4%,22.6%,9.35%,32.1%
Cn1c2nc(=O)n(-c3ccccc3)c(=O)c-2nc2c1CCCC2,-4.95%,-10.7%,1.55%,-6.45%,3.9%,-60.7%
O=C(Nc1ccccc1C(=O)N/N=C/c1cccc(O)c1)c1ccccc1,9.5%,24.8%,12.9%,-20%,34.5%,4.55%
O=C(Nc1cc(NC(=O)n2nnc3ccccc32)c(Br)cc1Br)n1nnc2ccccc21,51.4%,25%,27.2%,24.2%,2.15%,27.8%
O=C(N/N=C\c1ccc(Cl)cc1Cl)C1CC1,-19.8%,-3.8%,-7.6%,-19.2%,-19.3%,-24.9%
CCC(=O)N1NC(=O)C(CC)(CC)C1=O,-1.95%,-26.2%,11.1%,10.7%,-2.3%,-35.6%
O=C(O)c1ccc2c(c1)CC1(C2)Cc2ccccc2C1=O (stereo unspecified),-16.4%,-4.9%,-8.2%,-14.2%,6.15%,-2.75%
CCOC(=O)Cn1ccc[n+]1CC(=O)c1ccccc1,-14.9%,7.9%,17.4%,-16.2%,-15.4%,-3.1%
Cc1c(NC(C)C)ccc(NC(C)C)c1C,35.3%,27.6%,26.3%,17%,25.2%,43.2%
O=C1CSC(C(N=Nc2ccc(Cl)cc2)c2nc3ccccc3[nH]2)=N1 (stereo unspecified),-50.6%,-26.3%,-43.1%,-18.1%,-42.6%,-46.7%
COC(=O)/C(=N/NC(C)(C)C)C(C(=O)C=C(C)C)C(=O)C(=O)Nc1ccc(Cl)cc1C (stereo unspecified),2.2%,-1.55%,-11.2%,-28.9%,-0.7%,0.8%
COc1ccc2ccc3c(CCN(C)C#N)cc4c(c3c2c1OC(C)=O)OCO4,11.7%,-2.15%,-8.9%,6.6%,-0.95%,0.15%
COc1ccc(/C=C/C(=O)c2cc(C(=O)O)c(OC)cc2OC)cc1OC,4%,-6.45%,22.4%,14.2%,17.9%,-20.8%
N#CSCC(Cl)=CCl (mixture of isomers),2.95%,0.95%,-4.4%,12.5%,0.5%,-19.6%
COC(=O)C1CSC(C)(C)N1 (stereo unspecified),10.6%,-8.55%,-1.5%,-0.95%,-7.35%,4.35%
COc1cc(/C=C(\C#N)C(=O)c2ccccc2)ccc1O,-13.8%,-18.1%,-11.9%,5.4%,-27.5%,3.05%
